Data from PubChem BioAssay (NCI).
The panel holds about 79,000 compounds, 15% with a hit somewhere; the sample as a whole holds those more often. Cut-off read from the data, not from the text of the source: active = growth inhibition above about 70%; inactive = the rest.

How the values were obtained:
[1] = NCI Yeast Anticancer Drug Screen. Data for the rad50 strain (AID 155);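 note: 0% = growth of vehicle-only cultures of the same strain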; conditions: S. cerevisiae rad50 strain growth inhibition; at 50.0 µM; stronger effect = higher value
Summary of the method: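 Cells are treated with compound, grown, and their growth is then scored against vehicle-only cultures of the same repair-deficient yeast strain.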

[2] = NCI Yeast Anticancer Drug Screen. Data for the mec2-1 strain (AID 157); conditions: S. cerevisiae mec2-1 strain, at 50.0 µM, stronger effect = higher value
Summary of the method: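 mec2-1 yeast strain, carrying an alteration in DNA damage repair or cell cycle control, was exposed to compounds; growth inhibition was measured relative to vehicle-treated controls.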

[3] = NCI Yeast Anticancer Drug Screen. Data for the sgs1 mgt1 strain (AID 161);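 note: 0% = growth of cultures given vehicle only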; conditions: S. cerevisiae sgs1 mgt1 strain, at 50.0 µM, stronger effect = higher value
Summary of the method: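 This yeast growth screen uses a strain with defined DNA-repair lesions; compound-treated growth is compared with vehicle-treated growth.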

[4] = NCI Yeast Anticancer Drug Screen. Data for the cln2 rad14 strain (AID 165);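 note: 0% = growth equal to vehicle treated cultures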; conditions: S. cerevisiae cln2 rad14 strain, at 50.0 µM, stronger effect = higher value
Summary of the method: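 Yeast carrying cln2 and rad14 alterations (cell cycle control and DNA damage repair) were exposed to compounds. Growth inhibition was measured against vehicle-treated controls.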

[5] = NCI Yeast Anticancer Drug Screen. Data for the bub3 strain (AID 167); conditions: S. cerevisiae bub3 mutant strain, at 50.0 µM, stronger effect = higher value
Summary of the method: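 Part of a panel of yeast mutants defective in DNA damage repair or cell cycle regulation. Each strain is grown with compound, and inhibition is calculated relative to solvent-treated cultures.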

[6] = NCI Yeast Anticancer Drug Screen. Data for the mlh1 rad18 strain (AID 175); conditions: S. cerevisiae mlh1 rad18 strain growth inhibition; at 50.0 µM; stronger effect = higher value
Summary of the method: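 Growth inhibition of the yeast strain was measured after compound exposure and expressed relative to vehicle-treated controls. The strain carries defined defects in DNA damage repair.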

Measured: growth inhibition

CCOC(=N)CC(=O)Nc1cccc(C)c1Cl
inactive: [1] -2.85% | [2] -14.1% | [3] -11.4% | [4] 18.6% | [5] 8.5% | [6] -3.3%

COc1ccc(C(=O)/C(=N/Nc2ccccc2)c2ccc(OC)cc2)cc1
inactive: [1] -3.45% | [2] -13.8% | [3] -1.25% | [4] 2% | [5] 1.8% | [6] 30.8%

C=CCC(OC(C)=O)c1ccc(C(C)C)cc1 (stereo not drawn)
inactive: [1] 4% | [2] 0.9% | [3] -23.4% | [4] -55.1% | [5] -0.5% | [6] 5.45%

O=C(O)C1CSC(c2ccccc2)N1 (stereo not drawn)
inactive: [1] 1.95% | [2] -12.8% | [3] -4.35% | [4] 3% | [5] -5.55% | [6] 2.55%

CCNc1ncnc2[nH]ncc12
inactive: [1] -8.2% | [2] -6.45% | [3] -5.6% | [4] -13.8% | [5] 3.9% | [6] -5.3%

N#CCCN1C(=O)CCC1C(=O)O (stereo not drawn)
inactive: [1] 7.75% | [2] -11.2% | [3] 10.1% | [4] -6.15% | [5] -3.1% | [6] 13.3%

ON1CCCC1
inactive: [1] -1.35% | [2] -4.15% | [3] -8.9% | [4] -6.6% | [5] 6.4% | [6] 1.5%

c1cc(CNCCNCc2ccncc2)ccn1
inactive: [1] -36% | [2] -48% | [3] -46.5% | [4] -4.15% | [5] -34% | [6] -34.5%

OC(CCN1CCCCC1)(c1ccccc1)c1ccccc1
inactive: [1] -29.6% | [2] -21.9% | [3] -41.5% | [4] 16.4% | [5] -20.2% | [6] -18.4%

Cc1cc2c(C(C)C)c(O)c(O)c(C=Nc3ccccc3[N+](=O)[O-])c2c(O)c1-c1c(C)cc2c(C(C)C)c(O)c(O)c(C=Nc3ccccc3[N+](=O)[O-])c2c1O
inactive: [1] -13.9% | [2] -19.6% | [3] -19.6% | [4] -21.8% | [5] -17.4% | [6] -2.3%

Clc1cccc(Cl)c1C1CSc2ccccc2N=C1c1ccccc1 (stereo not drawn)
inactive: [1] -2.55% | [2] 8.9% | [3] 16.3% | [4] 11% | [5] -0.9% | [6] 3.65%

O=C(CC(CC(=O)c1ccccc1)c1ccccn1)c1ccccc1
inactive: [1] -16.6% | [2] -20.2% | [3] -28.1% | [4] -33% | [5] 4.65% | [6] -42.1%

CCOc1ccc(NC(=S)N2CCC(CCCC3CCN(C(=S)Nc4ccc(OCC)cc4)CC3)CC2)cc1
inactive: [1] -6.6% | [2] -31.9% | [3] -15.1% | [4] 14.9% | [5] -9.05% | [6] -11.4%

Cc1onc(-c2ccccc2Cl)c1C(=O)Cl
inactive: [1] -41.3% | [2] -41.3% | [3] -13.2% | [4] 4.5% | [5] -31.1% | [6] -29.3%

Clc1ncnc2nc[nH]c12
inactive: [1] -1.9% | [2] -1% | [3] 15.5% | [4] 16.9% | [5] 0.35% | [6] -39.4%

CC(=O)c1cc(O)ccc1O
inactive: [1] -6.45% | [2] -10.1% | [3] 10.3% | [4] -11.1% | [5] -2.6% | [6] 1.8%

CCC(C)C1CCC(O)CC1 (stereo not drawn)
inactive: [1] 30.8% | [2] 9.55% | [3] 9.15% | [4] 21.5% | [5] 24.2% | [6] 18.9%

CC(CCC#N)(CCC#N)C(=O)c1ccccc1
inactive: [1] 28.6% | [2] 25.7% | [3] 25.1% | [4] -38.3% | [5] -4.75% | [6] 7.65%

NNc1ncnc2nc[nH]c12
inactive: [1] -20.4% | [2] -9.65% | [3] -14.3% | [4] -44.7% | [5] -15.9% | [6] -19.4%

N#CC1(O)CCCCC1
inactive: [1] 42.6% | [2] 10.6% | [3] 14.7% | [4] 23.2% | [5] 17.9% | [6] 28.4%

Cc1cccc2ccccc12
inactive: [1] -9.65% | [2] -15.6% | [3] 10.5% | [4] 24.4% | [5] -3.6% | [6] 13.8%

CCN(CC)CCCC(C)NC(=S)N/N=C(\C)c1ccccn1 (stereo not drawn)
inactive: [1] 60.6% | [2] 47.6% | [3] 41% | [4] 11.2% | [5] 29.1% | [6] 42.7%

CC1CC2C3CCC4=CC(=O)CCC4(C)C3CCC2(C)C1(O)C(=O)CO (stereo not drawn)
inactive: [1] 2% | [2] -0.8% | [3] 9.1% | [4] -44% | [5] -14.3% | [6] -0.55%

Clc1cccc(Cl)c1CSc1nc2ccccc2n2cccc12
inactive: [1] -13.3% | [2] -26.8% | [3] 5.2% | [4] 17.6% | [5] -29.9% | [6] -19%

CC(C)C(C)(C)C(=O)C(C)(C)C(C)(C)C
inactive: [1] -12.2% | [2] -2.65% | [3] -9.7% | [4] -35.5% | [5] 2.6% | [6] 7.95%

CCNc1ccc2ccccc2c1N=Nc1ccc(N=Nc2ccccc2)cc1
inactive: [1] -12.4% | [2] -30% | [3] 11.5% | [4] 9.75% | [5] -12.7% | [6] -8.55%

CCOC(=O)c1cc(Cl)c(O)c(Cl)c1
inactive: [1] 4.5% | [2] -14% | [3] 1.4% | [4] 11.7% | [5] 3.25% | [6] 13.9%

Nc1nc(Cl)cc(Cl)n1
inactive: [1] 6.65% | [2] 3.15% | [3] 0% | [4] 5.05% | [5] 2.85% | [6] 3.25%

C1C[S+]2CC[S+]1CC2
inactive: [1] 3.5% | [2] 28.9% | [3] 24.3% | [4] -5.95% | [5] 19.2% | [6] 28.2%

O=c1nc(Nc2cccc(Cl)c2)oc2cc(Cl)oc(=O)c12
inactive: [1] 32.5% | [2] 26% | [3] 51.8% | [4] 19.6% | [5] 36.5% | [6] 42.6%

O=C(O)C1CCCN1C(=O)OCc1ccccc1 (stereo not drawn)
inactive: [1] -23.4% | [2] -47.6% | [3] -17.9% | [4] -2.45% | [5] -22.9% | [6] -8.9%

COc1c(CNC(=O)CCl)cc2[nH]c(C)cc2c1CNC(=O)CCl
inactive: [1] 4.9% | [2] 4.95% | [3] 17.3% | [4] 2.2% | [5] 9.7% | [6] -25.9%

O=c1cc(C(F)(F)F)[nH]c(=S)[nH]1
inactive: [1] -21.9% | [2] -5.05% | [3] -15.8% | [4] -20.9% | [5] -24.8% | [6] -26.2%

Cc1ccc(OC(=O)c2ccccc2)cc1
inactive: [1] 9.3% | [2] -9.65% | [3] -18.6% | [4] -6.75% | [5] -8.6% | [6] -14.6%

c1ccc2c(NCCCN3CCN(CCCNc4c5ccccc5nc5ccccc45)CC3)c3ccccc3nc2c1
inactive: [1] 23.9% | [2] 4.6% | [3] 11.1% | [4] -0.25% | [5] 22.2% | [6] 14.9%

C=CC1=NC(C)(C)CC(C)O1 (stereo not drawn)
inactive: [1] 8% | [2] -15.2% | [3] 9.75% | [4] 25.4% | [5] 11.5% | [6] 9.75%

CCN(CC)CCOC(=O)Nc1c(C(C)C)cccc1C(C)C
inactive: [1] -2.7% | [2] -24.3% | [3] 14.3% | [4] 15.4% | [5] 13% | [6] 2.15%

COC1CC(OC(=O)c2ccc([N+](=O)[O-])cc2)C(COC(=O)c2ccc([N+](=O)[O-])cc2)O1 (stereo not drawn)
inactive: [1] 9.45% | [2] 20.8% | [3] 1.9% | [4] -1.1% | [5] -0.7% | [6] 36.1%

Oc1cc(O)c2c(c1)O[C@H](c1ccc(O)c(O)c1)[C@@H](O)C2
inactive: [1] 0.9% | [2] -17.9% | [3] 2.75% | [4] 1.35% | [5] -6.45% | [6] -18.1%

Nc1ncc([N+](=O)[O-])cn1
inactive: [1] 1.9% | [2] -4.7% | [3] -29% | [4] -13.8% | [5] 5.6% | [6] -9.45%

O=C(CCl)Oc1ccc([N+](=O)[O-])cc1
inactive: [1] 20.8% | [2] 21.9% | [3] 23.8% | [4] 11.7% | [5] 19.8% | [6] 26.6%

O=C(O)CC1=CCCCC1
inactive: [1] 23.4% | [2] -21.6% | [3] 0.9% | [4] 10.2% | [5] -4.65% | [6] 6.9%

O=C(NCc1ccco1)Nc1cccc2c(NC(=O)NCc3ccco3)cccc12
inactive: [1] 2.15% | [2] -13.5% | [3] 2.6% | [4] 25.8% | [5] 2.05% | [6] 4.85%
